# In PubChem BioAssay (NCI):
# About 83,000 compounds went through this panel and 20% of them were active in at least one assay; those are over-represented in the sample as a whole.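 In brief: 96-well plates, 48 h treatment, single concentration, percent growth endpoint.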 Values without a mark were called inactive. Active and inactive are the calls of the source. How the source made its calls: active means growth percent below 10; inactive means the rest.
# Experiments:
# Test in all cases: NCI-60 one-dose screen, 48 h (100 = growth as untreated, 0 = no growth, -100 = all killed)
# Settings in all cases: 10 µM unless noted
# T-47D breast = tested on: T-47D breast
# BT-549 breast = tested on: BT-549 breast
# MDA-MB-435 melanoma = tested on: MDA-MB-435 melanoma
# SW-620 colon = tested on: SW-620 colon
# MCF7 breast = tested on: MCF7 breast
# HCT-116 colon = tested on: HCT-116 colon
# HCC-2998 colon = tested on: HCC-2998 colon
# KM12 colon = tested on: KM12 colon
Compound,growth (T-47D breast),growth (BT-549 breast),growth (MDA-MB-435 melanoma),growth (SW-620 colon),growth (MCF7 breast),growth (HCT-116 colon),growth (HCC-2998 colon),growth (KM12 colon)
O=C(NCN1C(=O)c2cccc3cccc(c23)C1=O)N1CCC(Cc2ccccc2)CC1,88%,98.4%,104%,100%,87.5%,87%,109%,99.4%
O=C1c2cccc3cccc(c23)C(=O)N1CC#Cc1ccc2c3c(cccc13)C(=O)N(CCN1CCNCC1)C2=O,38.3%,101%,105%,28.3%,-43.9% (active),-64.1% (active),104%,98.9%
COC(=O)[C@]12CC[C@@H](C)[C@H](C)[C@@H]1C1=CC[C@@H]3[C@@]4(C)C[C@@H](O)OC[C@](C)(C=O)C4C(=O)C[C@@]3(C)[C@]1(C)CC2 (stereo partly specified),-4.48% (active),-10.1% (active),2.15% (active),17%,6.16% (active),-44.4% (active),6.06% (active),6.15% (active)
Cc1cc(Nc2ccc(F)cc2)nc(N2CCN(c3ccnc4cc(Cl)ccc34)CC2)n1,10.8%,47.5%,13.2%,23.1%,9.35% (active),4.86% (active),25.8%,21.6%
Cn1cc(-c2nc(-c3c[nH]c4ncccc34)cs2)c2cc(Cl)ccc21,38.9%,70.6%,51.9%,73.3%,17%,32.2%,80.6%,9.88% (active)
C/C(=N\Nc1ccc2ccccc2n1)c1ccccn1,19.8%,20.3%,3.21% (active),10.3%,8.28% (active),-12% (active),18.1%,6.76% (active)
COC(=O)[C@]12CC[C@@H](C)[C@H](C)[C@@H]1C1=CC(=O)[C@@H]3[C@@]4(C)C[C@@H](OC(C)=O)[C@H](OC(C)=O)[C@@](C)(COC(C)=O)[C@@H]4C(=O)C[C@@]3(C)[C@]1(C)CC2,45.1%,17.8%,57.8%,50.2%,42.5%,22.6%,68.7%,44.7%
Clc1ccc2[nH]cc(-c3nc(-c4c[nH]c5ncccc45)cs3)c2c1,47.8%,59.3%,49.4%,18.1%,35%,23.7%,69.3%,23.3%
CCC(CC)C(=O)OC(C)COc1ccc(C(C)(C)C)cc1 (stereo unspecified),113%,109%,105%,106%,101%,90.7%,101%,102%
O=C1NC(c2ccc(Cl)c(Cl)c2)=C/C1=C\c1ccccc1,12.5%,86.2%,86.6%,56.8%,63.1%,26.5%,103%,89.2%
Fc1ccc(Nc2nnc(-c3ccc(Cl)cc3)o2)cc1,66.2%,99%,111%,105%,75.4%,85.1%,98.9%,97.8%
CC1(C)C(=O)/C(=C\c2cccnc2)C[C@]2(C)[C@H]3CC[C@@H]4[C@@H](C(=O)/C=C/c5ccncc5)CC[C@@]4(C)[C@]3(C)CC[C@@H]12,16.9%,8.03% (active),-11.4% (active),8.95% (active),26.2%,-86.9% (active),59.7%,-20.9% (active)
C[C@@H](Oc1ccc(C(=O)NS(=O)(=O)C(C)(C)C)cc1C(F)(F)F)c1ccc(Oc2ccccc2)cn1,39%,27.6%,-50.1% (active),23.3%,15%,25.5%,61.1%,28.3%
COC(=O)CCCCCn1c2ccccc2c2c3c(c4c5ccccc5[nH]c4c21)C(=O)N(O)C3=O,21.6%,59%,71.2%,48.7%,13.1%,28.4%,55.4%,46.5%
C=C(C)[C@@H]1CC[C@]2(C(=O)NNC(=O)c3cccnc3)CC[C@]3(C)[C@H](CC[C@@H]4[C@@]5(C)CCCNC(C)(C)[C@@H]5CC[C@]43C)[C@@H]12,57.6%,82.3%,83.6%,85.7%,59%,45.7%,73.4%,78.4%
Cc1csc(Nc2nc(-c3ccc(Cl)cc3)nc(C(Cl)(Cl)Cl)n2)n1,61.6%,97.1%,89.3%,78.6%,59.4%,79.1%,70%,79.6%
COc1cc2c(cc1-c1c(C)noc1C)ncc1nc(C3CCC(F)(F)CC3)n([C@@H](C)COC(F)F)c12,29.2%,56.3%,36.5%,62.5%,13.6%,34.1%,52.3%,41.8%
Cc1ccc(S(=O)(=O)Nc2ccc(-c3cc(-c4cccc(F)c4)c(C#N)c(N)n3)cc2)cc1,-27.2% (active),7.45% (active),19.6%,-31.7% (active),11.3%,-73.2% (active),39.7%,46.7%
Cn1cc(-c2csc(-c3cn(CCN)c4ccc(Br)cc34)n2)c2cccnc21,45.5%,93.2%,91.1%,21.1%,20.9%,58.7%,97.9%,71.8%
NCCn1cc(-c2nc(-c3c[nH]c4ncccc34)cs2)c2cc(F)ccc21,26.3%,95.7%,81.7%,50.2%,57.2%,61.4%,96.2%,65.6%
CN1CCN(CCOc2ccc(-c3cnc4c(-c5ccccc5F)cnn4c3)cc2)CC1,23%,69.9%,-29.2% (active),-73.8% (active),19.2%,3.73% (active),22.4%,9.44% (active)
C=COCCCCCCCCCCCCCCCCCC,114%,103%,114%,104%,104%,103%,99.3%,92.8%
COc1cccc(-c2nn(-c3ccccc3)cc2-c2ccnc(NCCCNS(=O)(=O)c3ccccc3)c2)c1,-4.99% (active),35.7%,37.4%,46.5%,18.2%,25.7%,19.7%,29.6%
Cc1ccsc1-c1ccc2c(c1)COC2(CCCN(C)C)c1ccc(F)cc1 (stereo unspecified),48.7%,81.9%,17.1%,54.3%,22.7%,23.3%,-48.4% (active),42.6%
COc1cc(-c2cc3ncccc3c3[nH]c(=O)c4cccnc4c23)cc(OC)c1OC,37.5%,49.1%,-26.2% (active),32.9%,17.3%,17.8%,48.5%,30.7%
Cc1cc(Cl)nc(N(CCCNc2ccnc3cc(Cl)ccc23)Cc2ccco2)n1,3.69% (active),8.06% (active),22.8%,20%,12.2%,3.68% (active),22%,22.4%
C[C@H]1[C@@H]2[C@H]3CC[C@@H]4[C@@]5(C)Cc6c([nH]c7ccccc67)C(C)(C)[C@@H]5CC[C@@]4(C)[C@]3(C)CC[C@]23CO[C@]1(C)[C@@H](C(=O)/C=C/c1ccccn1)C3,65%,87.1%,83.8%,95.9%,69.2%,46.4%,103%,93.2%
